Among all 5,500 compounds or so, about 2,000 (36%) were called active. Inconclusive results (about 18%) are left out. Rule as the data show it: active = normalized growth mostly below about 0.91 (no sharp cut-off); inconclusive = no clear call, values can overlap the other calls; inactive = mostly above about 0.92. This is one part of the list.
Assay: chemical genetic growth profiling, strain panel (AID 1159580);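 also: tested at 20 µM; growth read once vehicle control cultures reached saturation at 30 °C; 1 = growth at the plate median or of vehicle wells; lower values mean less growth of the strain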
Conditions: growth OD

Measured: normalized growth

CC(=O)NCCCCCC(=O)O
inactive: S. cerevisiae deletion strains, locus YJL187C, strain SWE1, stronger effect = lower value 1.01 | S. cerevisiae deletion strains, locus YJR043C, strain POL32, stronger effect = lower value 1.01 | S. cerevisiae deletion strains, locus YJR075W, strain HOC1, stronger effect = lower value 1.02 | S. cerevisiae deletion strains, locus YKL009W, strain mrt4, stronger effect = lower value 0.997 | S. cerevisiae deletion strains, locus YKL068W, stronger effect = lower value 0.994 | S. cerevisiae deletion strains, locus YKL085W, strain MDH1 (second series), stronger effect = lower value 0.989 | S. cerevisiae deletion strains, locus YKL085W, strain MDH1, stronger effect = lower value 0.989 | S. cerevisiae deletion strains, locus YKL160W, strain elf1, stronger effect = lower value 1.03 | S. cerevisiae deletion strains, locus YKL190W, strain CNB1, stronger effect = lower value 1.01 | S. cerevisiae deletion strains, locus YKR001C, strain vps1, stronger effect = lower value 1.01 | S. cerevisiae deletion strains, locus YKR026C, strain gcn3, stronger effect = lower value 0.963 | S. cerevisiae deletion strains, locus YKR091W, strain srl3, stronger effect = lower value 0.985 | S. cerevisiae deletion strains, locus YLL001W, strain dnm1, stronger effect = lower value 1.01 | S. cerevisiae deletion strains, locus YLL026W, stronger effect = lower value 1.01 | S. cerevisiae deletion strains, locus YLL041C, strain sdh2, stronger effect = lower value 0.994 | S. cerevisiae deletion strains, locus YLR027C, strain aat2, stronger effect = lower value 1.02 | S. cerevisiae deletion strains, locus YLR039C, strain RIC1, stronger effect = lower value 1.04 | S. cerevisiae deletion strains, locus YLR058C, strain SHM2, stronger effect = lower value 1.02 | S. cerevisiae deletion strains, locus YLR102C, strain apc9, stronger effect = lower value 0.989 | S. cerevisiae deletion strains, locus YLR221C, strain rsa3, stronger effect = lower value 1 | S. cerevisiae deletion strains, locus YLR258W, strain gsy2, stronger effect = lower value 0.992 | S. cerevisiae deletion strains, locus YLR262C, strain YPT6 (second series), stronger effect = lower value 1.02 | S. cerevisiae deletion strains, locus YLR262C, strain YPT6, stronger effect = lower value 1.07 | S. cerevisiae deletion strains, locus YLR268W, strain sec22, stronger effect = lower value 0.996 | S. cerevisiae deletion strains, locus YLR320W, strain mms22, stronger effect = lower value 1 | S. cerevisiae deletion strains, locus YLR330W, strain CHS5, stronger effect = lower value 1.01 | S. cerevisiae deletion strains, locus YLR342W, strain FKS1 (second series), stronger effect = lower value 1 | S. cerevisiae deletion strains, locus YLR342W, strain FKS1, stronger effect = lower value 0.982 | S. cerevisiae deletion strains, locus YLR357W, strain rsc2, stronger effect = lower value 1.01 | S. cerevisiae deletion strains, locus YLR370C, strain arc18, stronger effect = lower value 0.991 | S. cerevisiae deletion strains, locus YLR371W, strain rom2, stronger effect = lower value 0.983 | S. cerevisiae deletion strains, locus YLR384C, strain iki3, stronger effect = lower value 0.983 | S. cerevisiae deletion strains, locus YLR418C, strain cdc73, stronger effect = lower value 0.963 | S. cerevisiae deletion strains, locus YML016C, strain PPZ1, stronger effect = lower value 1.01 | S. cerevisiae deletion strains, locus YML032C, strain rad52, stronger effect = lower value 0.986 | S. cerevisiae deletion strains, locus YML120C, strain ndi1, stronger effect = lower value 1.01 | S. cerevisiae deletion strains, locus YML124C, strain tub3, stronger effect = lower value 0.989 | S. cerevisiae deletion strains, locus YMR058W, strain fet3, stronger effect = lower value 0.981 | S. cerevisiae deletion strains, locus YMR078C, strain ctf18, stronger effect = lower value 1 | S. cerevisiae deletion strains, locus YMR125W, strain sto1, stronger effect = lower value 0.986 | S. cerevisiae deletion strains, locus YMR129W, stronger effect = lower value 0.976 | S. cerevisiae deletion strains, locus YMR205C, strain PFK2, stronger effect = lower value 0.968 | S. cerevisiae deletion strains, locus YMR223W, strain ubp8, stronger effect = lower value 0.976 | S. cerevisiae deletion strains, locus YMR231W, strain pep5, stronger effect = lower value 0.978 | S. cerevisiae deletion strains, locus YMR307W, strain GAS1, stronger effect = lower value 1.01 | S. cerevisiae deletion strains, locus YNL067W, strain RPL9B, stronger effect = lower value 1.02 | S. cerevisiae deletion strains, locus YNL071W, strain lat1, stronger effect = lower value 0.989 | S. cerevisiae deletion strains, locus YNL209W, strain ssb2, stronger effect = lower value 0.994 | S. cerevisiae deletion strains, locus YNL233W, strain BNI4, stronger effect = lower value 1.03 | S. cerevisiae deletion strains, locus YNL248C, strain rpa49, stronger effect = lower value 1.01 | S. cerevisiae deletion strains, locus YNL250W, strain rad50, stronger effect = lower value 0.992 | S. cerevisiae deletion strains, locus YNL271C, strain bni1, stronger effect = lower value 0.971 | S. cerevisiae deletion strains, locus YNL298W, strain CLA4, stronger effect = lower value 0.986 | S. cerevisiae deletion strains, locus YNL307C, strain MCK1, stronger effect = lower value 0.988 | S. cerevisiae deletion strains, locus YNL322C, strain KRE1 (second series), stronger effect = lower value 0.995 | S. cerevisiae deletion strains, locus YNL322C, strain KRE1, stronger effect = lower value 1.01 | S. cerevisiae deletion strains, locus YNR049C, strain mso1, stronger effect = lower value 0.973 | S. cerevisiae deletion strains, locus YNR052C, strain pop2, stronger effect = lower value 0.995 | S. cerevisiae deletion strains, locus YOL006C, strain TOP1, stronger effect = lower value 1.09 | S. cerevisiae deletion strains, locus YOL012C, strain htz1 0.886 | S. cerevisiae deletion strains, locus YOL147C, strain pex11, stronger effect = lower value 0.988 | S. cerevisiae deletion strains, locus YOR001W, strain rrp6, stronger effect = lower value 1.04 | S. cerevisiae deletion strains, locus YOR061W, strain CKA2, stronger effect = lower value 1.02 | S. cerevisiae deletion strains, locus YOR069W, strain VPS5, stronger effect = lower value 1.01 | S. cerevisiae deletion strains, locus YOR070C, strain gyp1, stronger effect = lower value 0.994 | S. cerevisiae deletion strains, locus YOR080W, strain dia2, stronger effect = lower value 0.988 | S. cerevisiae deletion strains, locus YOR083W, strain WHI5, stronger effect = lower value 1.06 | S. cerevisiae deletion strains, locus YOR106W, strain vam3, stronger effect = lower value 1.01 | S. cerevisiae deletion strains, locus YOR136W, strain idh2, stronger effect = lower value 0.985 | S. cerevisiae deletion strains, locus YOR144C, strain elg1, stronger effect = lower value 0.978 | S. cerevisiae deletion strains, locus YOR184W, strain ser1, stronger effect = lower value 0.982 | S. cerevisiae deletion strains, locus YOR265W, strain rbl2, stronger effect = lower value 1.01 | S. cerevisiae deletion strains, locus YOR270C, strain vph1, stronger effect = lower value 0.968 | S. cerevisiae deletion strains, locus YOR290C, strain snf2, stronger effect = lower value 0.939 | S. cerevisiae deletion strains, locus YOR316C, strain cot1, stronger effect = lower value 0.987 | S. cerevisiae deletion strains, locus YPL051W, strain arl3, stronger effect = lower value 1.02 | S. cerevisiae deletion strains, locus YPL055C, strain LGE1, stronger effect = lower value 1.07 | S. cerevisiae deletion strains, locus YPL078C, strain atp4, stronger effect = lower value 1 | S. cerevisiae deletion strains, locus YPL106C, strain sse1, stronger effect = lower value 0.977 | S. cerevisiae deletion strains, locus YPL240C, strain hsp82, stronger effect = lower value 0.99 | S. cerevisiae deletion strains, locus YPR119W, strain clb2, stronger effect = lower value 0.993 | S. cerevisiae deletion strains, locus YPR141C, strain kar3, stronger effect = lower value 0.989 | S. cerevisiae deletion strains, locus YPR163C, strain tif3, stronger effect = lower value 0.98 | S. cerevisiae deletion strains, locus YPR167C, strain met16, stronger effect = lower value 0.977 | S. cerevisiae deletion strains, strain wtn01, stronger effect = lower value 0.976 | S. cerevisiae strains, strain wild type, stronger effect = lower value 1.01

Reference: PubChem BioAssay AID1159580 (chemical genetic matrix, 2015)
